For assay [1], the target named is rat Thyrotropin Releasing Hormone Receptor (TRH), Trhr (gene 25570) (UniProt Q01717). In words: NVS_GPCR_rTRH: NovaScreen (NVS) G Protein-Coupled Receptor Assay for rat Thyrotropin Releasing Hormone Receptor (TRH) (AID 2283329).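 Also: hit means lower bound tracer signal versus DMSO baseline.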 Put shortly: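 Rat forebrain membrane prep, radioligand displacement, filter scintillation readout at 4 h. Single conc 25 uM, duplicate; actives retested as concentration series. DMSO = negative control/baseline.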
Chain of rat Thyrotropin Releasing Hormone Receptor (TRH), Trhr (gene 25570) (Q01717 whole entry, looked up): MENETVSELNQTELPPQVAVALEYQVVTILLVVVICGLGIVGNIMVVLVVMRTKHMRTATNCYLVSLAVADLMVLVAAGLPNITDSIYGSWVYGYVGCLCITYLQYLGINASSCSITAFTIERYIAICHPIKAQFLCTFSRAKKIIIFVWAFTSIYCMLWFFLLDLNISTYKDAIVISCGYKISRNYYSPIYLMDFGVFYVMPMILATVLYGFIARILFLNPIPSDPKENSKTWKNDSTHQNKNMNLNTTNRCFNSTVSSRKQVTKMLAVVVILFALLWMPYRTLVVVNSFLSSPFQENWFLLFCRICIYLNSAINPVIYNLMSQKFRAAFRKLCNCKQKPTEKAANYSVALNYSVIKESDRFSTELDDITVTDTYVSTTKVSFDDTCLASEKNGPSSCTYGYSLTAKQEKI

Assay [2] addresses bovine Estrogen Receptor (ER), ESR1 (gene 407238) (UniProt P49884). In words: NVS_NR_bER: NovaScreen (NVS) Nuclear Receptor Binding Assay for bovine Estrogen Receptor (ER) (AID 2283345).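 Also: actives lower the bound radioligand count which means they displace the ER ligand.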 Put shortly: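 Scintillation counting of displaced radioligand gave the readout; bovine uterine membrane extract supplied the receptor. Measured 18 h post-dose, normalized to DMSO baseline. Single 25 uM duplicate screen preceded concentration-response follow-up.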

For assay [3], the target named is Sodium channel protein type 1 subunit alpha (Rattus norvegicus) (UniProt P04774). In words: NVS_IC_rNaCh_site2: NovaScreen (NVS) Ion Channel Assay for rat Sodium Channel, Site 2 (NaCh) (AID 2283322).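 Also: hit means loss of radioligand binding signal relative to DMSO so AC50 marks displacement.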 In a few lines:
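Initial duplicate single-point testing at 25 uM, followed by concentration-response runs for actives. Binding of radioligand to rat forebrain membranes quantified after 1 h via filter-based radiodetection.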

Assay [4] concerns the target Voltage-dependent N-type calcium channel subunit alpha-1B (Rattus norvegicus) (UniProt Q02294). Nature of the assay: NVS_IC_rCaChN: NovaScreen (NVS) Ion Channel Assay for rat Calcium Channel, Type N (CaChN) (AID 2283317).
Assay [5] has as its target rat Neonicotinoid receptor (NNR), Chrna7 (gene 25302) (UniProt Q05941). In words: NVS_LGIC_rNNR_BungSens: NovaScreen (NVS) Ligand-Gated Ion Channel Assay for rat Neonicotinoid receptor (NNR) (AID 2283315). In a few lines: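 Rat cortical membrane preparation incubated 2.5 h with tritiated or iodinated radioligand and test chemical. Bound radioactivity was filtered and counted by scintillation, and displacement was analysed against DMSO.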

The target in assay [6] is rat Adrenergic Receptor, Alpha 2 (Adra2), Non-selective Binding, Adra2a (gene 25083) (UniProt P22909). In words: NVS_GPCR_rAdra2_NonSelective: NovaScreen (NVS) G Protein-Coupled Receptor Assay for rat Adrenergic Receptor, Alpha 2 (Adra2), Non-selective Binding (AID 2283299). Put shortly: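 Filter-based scintillation counting of radioligand binding to rat cortical membrane receptors, measured 1.25 hours post-dosing; loss of signal versus DMSO indicates displacement. Initial single-concentration duplicate at 25 uM, then concentration series.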
Chain of rat Adrenergic Receptor, Alpha 2 (Adra2), Non-selective Binding, Adra2a (gene 25083) (P22909 whole entry, looked up): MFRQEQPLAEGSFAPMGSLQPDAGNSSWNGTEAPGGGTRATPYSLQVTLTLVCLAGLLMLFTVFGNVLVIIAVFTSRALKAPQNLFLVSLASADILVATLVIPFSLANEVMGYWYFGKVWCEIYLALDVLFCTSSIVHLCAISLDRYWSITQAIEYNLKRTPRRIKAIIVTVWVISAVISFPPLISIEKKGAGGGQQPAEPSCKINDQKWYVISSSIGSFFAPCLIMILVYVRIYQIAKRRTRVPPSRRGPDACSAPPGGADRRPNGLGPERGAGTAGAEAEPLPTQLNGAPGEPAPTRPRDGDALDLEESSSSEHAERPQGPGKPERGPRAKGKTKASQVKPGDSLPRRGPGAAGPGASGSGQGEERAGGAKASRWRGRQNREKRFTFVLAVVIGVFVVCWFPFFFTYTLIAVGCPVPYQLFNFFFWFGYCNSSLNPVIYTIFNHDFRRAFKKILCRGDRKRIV

Assay [7] in a line: NVS_IC_rCaDHPRCh_L: NovaScreen (NVS) Ion Channel Assay for rat Calcium Channel, Type L, Dihydropyridine Site (CaDHPRCh_L) (AID 2283320). Put shortly: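 Rat cortex membrane preparation; dihydropyridine-site radioligand displacement read 1 h post-dose by filtration and scintillation. Primary single-point screen 25 uM in duplicate, then concentration series to 50 uM maximum; DMSO as negative control.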

The target in assay [8] is human Peripheral-type Benzodiazepine Receptor (PBR), TSPO (gene 706) (UniProt P30536). In words: NVS_MP_hPBR: NovaScreen (NVS) Membrane Protein Assay for human Peripheral-type Benzodiazepine Receptor (PBR) (AID 2283331).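 Also: hits reduce radioligand binding relative to DMSO baseline.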 Put shortly: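 Cell-free radioligand displacement, human colonic membranes, 1 h exposure. Filter radiodetection read-out. Single-concentration duplicates (25 uM), then concentration-response for actives; DMSO negative control.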
Chain of human Peripheral-type Benzodiazepine Receptor (PBR), TSPO (gene 706) (P30536 whole entry, looked up): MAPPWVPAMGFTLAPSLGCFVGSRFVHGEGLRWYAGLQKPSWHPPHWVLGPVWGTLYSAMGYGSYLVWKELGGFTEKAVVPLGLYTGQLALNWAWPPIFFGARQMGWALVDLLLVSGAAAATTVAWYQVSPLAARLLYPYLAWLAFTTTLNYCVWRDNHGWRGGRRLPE

Assay [9] addresses human Constitutive Androstane Receptor (CAR), NR1I3 (gene 9970) (UniProt Q14994). Nature of the assay: NVS_NR_hCAR_Antagonist: NovaScreen (NVS) Nuclear Receptor Binding Assay for human Constitutive Androstane Receptor Antagonism (CAR) (AID 2283344). Put shortly: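 Single 25 uM duplicate primary screen, with concentration-series follow-up on actives. Cell-free binding format run in antagonist mode, TR-FRET signal taken 1 h post-dose; activity is signal loss relative to DMSO.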

Assay [10] has as its target Estrogen receptor (Homo sapiens) (UniProt P03372). Nature of the assay: OT_ER_ERaERa_1440: Odyssey Thera (OT) 24-hour HEK293T Protein-Complementation Assay for Estrogen Receptor-alpha/-alpha Homodimer (AID 2283349).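 Also: hits raise fluorescence above DMSO for agonists and antagonists alike.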 Put shortly: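 Cells (HEK293T) carrying the fragment-tagged ERα LBD (aa 310-547) pair are treated with chemical for 24 hours. Nuclear and/or cytoplasmic fluorescence is then quantified on a laser scanning cytometer. Activity is scored as signal gain against DMSO.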

Assay [11] concerns the target rat Peripheral-type Benzodiazepine Receptor (PBR), Tspo (gene 24230) (UniProt P16257). Nature of the assay: NVS_MP_rPBR: NovaScreen (NVS) Membrane Protein Assay for rat Peripheral-type Benzodiazepine Receptor (PBR) (AID 2283335). In a few lines:
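Single-concentration duplicate screening at 25 uM preceded concentration-series retesting of actives. Binding of a specific radioligand to rat kidney membrane PBR was read by filtration radiodetection after 1 h, with plate-wise positive and negative controls.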

Records with an inconclusive call do not appear. Active and inactive are the calls of the source. The calls were made as follows: active = hit-call score of the fitted dose curve at least 0.9, where 1 is the maximum; inconclusive = response in the unintended direction; inactive = score below 0.9.

Chain of Estrogen receptor (Homo sapiens) (P03372 whole entry, looked up, the tested form may be a part): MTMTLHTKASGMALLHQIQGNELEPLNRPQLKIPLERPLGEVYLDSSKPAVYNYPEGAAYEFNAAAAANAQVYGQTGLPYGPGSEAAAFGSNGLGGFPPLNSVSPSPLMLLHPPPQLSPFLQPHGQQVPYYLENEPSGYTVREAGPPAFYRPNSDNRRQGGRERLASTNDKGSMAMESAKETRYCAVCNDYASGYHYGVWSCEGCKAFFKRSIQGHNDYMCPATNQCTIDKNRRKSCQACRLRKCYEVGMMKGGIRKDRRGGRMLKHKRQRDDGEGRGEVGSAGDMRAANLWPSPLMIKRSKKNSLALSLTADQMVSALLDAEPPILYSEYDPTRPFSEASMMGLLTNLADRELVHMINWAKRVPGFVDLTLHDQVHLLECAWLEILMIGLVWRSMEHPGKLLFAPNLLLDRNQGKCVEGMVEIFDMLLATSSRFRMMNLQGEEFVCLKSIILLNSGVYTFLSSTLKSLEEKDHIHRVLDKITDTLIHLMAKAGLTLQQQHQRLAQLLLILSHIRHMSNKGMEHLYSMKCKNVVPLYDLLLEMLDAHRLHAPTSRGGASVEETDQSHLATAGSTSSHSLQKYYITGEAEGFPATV
Chain of bovine Estrogen Receptor (ER), ESR1 (gene 407238) (P49884 whole entry, looked up): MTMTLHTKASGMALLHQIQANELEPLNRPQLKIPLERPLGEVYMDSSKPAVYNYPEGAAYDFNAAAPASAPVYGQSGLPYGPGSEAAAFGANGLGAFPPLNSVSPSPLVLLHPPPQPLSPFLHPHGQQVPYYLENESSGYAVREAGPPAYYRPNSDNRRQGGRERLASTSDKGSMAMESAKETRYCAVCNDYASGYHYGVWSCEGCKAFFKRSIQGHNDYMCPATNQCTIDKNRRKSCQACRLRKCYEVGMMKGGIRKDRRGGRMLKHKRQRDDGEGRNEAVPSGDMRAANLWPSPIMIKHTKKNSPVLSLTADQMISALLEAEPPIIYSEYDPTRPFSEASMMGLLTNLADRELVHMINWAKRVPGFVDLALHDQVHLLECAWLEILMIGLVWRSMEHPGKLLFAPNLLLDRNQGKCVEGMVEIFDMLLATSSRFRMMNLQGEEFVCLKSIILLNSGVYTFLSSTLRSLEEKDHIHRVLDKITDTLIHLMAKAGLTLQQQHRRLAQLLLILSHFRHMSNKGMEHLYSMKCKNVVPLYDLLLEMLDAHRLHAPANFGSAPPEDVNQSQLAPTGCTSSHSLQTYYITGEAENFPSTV
Chain of human Constitutive Androstane Receptor (CAR), NR1I3 (gene 9970) (Q14994 whole entry, looked up): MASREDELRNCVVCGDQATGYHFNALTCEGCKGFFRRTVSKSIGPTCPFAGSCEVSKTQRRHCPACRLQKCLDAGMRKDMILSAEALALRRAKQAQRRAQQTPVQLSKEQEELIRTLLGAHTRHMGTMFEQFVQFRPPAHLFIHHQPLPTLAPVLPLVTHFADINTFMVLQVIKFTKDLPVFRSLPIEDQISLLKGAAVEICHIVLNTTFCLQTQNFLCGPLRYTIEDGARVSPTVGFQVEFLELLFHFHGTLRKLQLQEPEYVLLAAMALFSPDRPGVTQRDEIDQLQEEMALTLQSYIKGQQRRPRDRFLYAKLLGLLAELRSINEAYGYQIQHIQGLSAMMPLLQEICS
Chain of rat Neonicotinoid receptor (NNR), Chrna7 (gene 25302) (Q05941 whole entry, looked up): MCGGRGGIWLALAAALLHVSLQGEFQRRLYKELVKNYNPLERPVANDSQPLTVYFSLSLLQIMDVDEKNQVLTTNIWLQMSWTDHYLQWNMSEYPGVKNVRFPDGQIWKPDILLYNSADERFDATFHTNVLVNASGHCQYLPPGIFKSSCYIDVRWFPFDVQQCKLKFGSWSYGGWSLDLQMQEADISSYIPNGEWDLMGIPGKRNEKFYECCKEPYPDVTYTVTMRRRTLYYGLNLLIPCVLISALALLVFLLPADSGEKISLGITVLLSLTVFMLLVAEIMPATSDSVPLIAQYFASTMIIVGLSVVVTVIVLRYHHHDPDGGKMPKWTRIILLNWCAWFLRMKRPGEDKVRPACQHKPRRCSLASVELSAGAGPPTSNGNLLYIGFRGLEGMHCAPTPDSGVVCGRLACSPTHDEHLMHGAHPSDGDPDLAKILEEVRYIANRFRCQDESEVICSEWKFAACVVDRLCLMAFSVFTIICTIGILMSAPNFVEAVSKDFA
Chain of rat Peripheral-type Benzodiazepine Receptor (PBR), Tspo (gene 24230) (P16257 whole entry, looked up): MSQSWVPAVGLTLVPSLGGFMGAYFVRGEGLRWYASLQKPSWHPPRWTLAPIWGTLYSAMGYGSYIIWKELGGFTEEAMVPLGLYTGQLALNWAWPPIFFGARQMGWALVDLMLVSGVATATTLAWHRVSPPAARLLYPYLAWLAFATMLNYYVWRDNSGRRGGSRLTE

Consider `O=[N+]([O-])c1ccc(Cl)c([N+](=O)[O-])c1`, for which the compound was called inactive in assay [1] and in [2].

Turning to `N#CCCC(Br)(C#N)CBr` (stereo unspecified), the call in assay [1] was inactive.

One may read the AC50 as the midpoint of the concentration-response curve, whichever way the signal moves. For the compound `NC(=O)CCl`, the AC50 in [3] is 42.5 µM (active).

In the case of `OC(Cc1ccccc1Cl)(Cn1cncn1)C1(Cl)CC1` (stereo unspecified), the AC50 in assay [3] was 6.73 µM (active).

Turning to `O=C(O)C1(c2ccc3c(c2)OC[C@H](Cc2ccc(-c4ccccc4)cc2)[C@H]3O)CCCC1`, in assay [4], the outcome was inactive.

With `Brc1c(Br)c(Br)c(Oc2c(Br)c(Br)c(Br)c(Br)c2Br)c(Br)c1Br`, in assay [3], the compound was classed as inactive.

Take `O=C1C[C@@H]2OCC=C3CN4CC[C@]56c7ccccc7N1[C@H]5[C@H]2[C@H]3C[C@H]46`: the compound was classed as inactive in [5].

As to `COc1ccccc1N`, the AC50 in assay [6] was 25 µM (active). Moreover, the result in assay [1] was inactive.

Take `Clc1cccc(Cl)c1`: the result in assay [7], in [8] and in assay [9] was inactive.

For `CCCCCCCCCCBr`, in assay [3], the call was inactive.

Turning to `CCOCn1c(-c2ccc(Cl)cc2)c(C#N)c(Br)c1C(F)(F)F`, the compound was classed as inactive in assay [1] and in assay [2]. Besides, the AC50 in assay [8] is 0.368 µM (active); in assay [10], 12.4 µM (active).

For the compound `CCC(C)(C#N)N=NC(C)(C#N)CC` (stereo unspecified), the compound was called inactive in assay [6].

For the compound `CCCCCCCCCCCCN(C)C`, the result in [3] and in assay [10] was inactive.

In the case of `CCOP(=O)(OCC)SCCSCC`, in [3], the outcome was inactive.

As to `COc1nn(C(=O)NS(=O)(=O)c2ccccc2OC(F)(F)F)c(=O)n1C`, in [1], the compound was classed as inactive.

For the compound `O=S1(=O)OC(c2cc(Br)c(O)c(Br)c2)(c2cc(Br)c(O)c(Br)c2)c2ccccc21`, the result in assay [1] and in assay [10] was inactive. Moreover, in assay [8], the AC50 was 5.29 µM (active).

As to `CNC(=O)O/N=C/C(C)(C)S(C)(=O)=O`, the outcome in [1] and in assay [10] was inactive.

With `CCOP(=S)(OCC)SCS(=O)(=O)C(C)(C)C`, the compound was called inactive in [3]. Moreover, the AC50 in assay [8] was 12.9 µM (active); in assay [11], 2.02 µM (active).

These data come from PubChem BioAssay (EPA / NIEHS).
